# DT40 TDP1 CPT: DT40-hTDP1 cell growth loss with CPT; chicken DT40 Tdp1-/-;hTDP1 cells + 20 nM CPT, ATP luminescence, 48 h; Potency, µM (doses to about 46.2 µM), without a hit: at the highest dose activity change, negative = growth inhibition, hits mostly inhibitors; 420,000 tested, 12% active; further: on the % scale 0 is the no-effect control and ±100 the full control effect; nearly all actives have a fitted effect of over 55% in size
#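 Chicken DT40 Tdp1-/- cells stably complemented with human TDP1 were seeded at 400 cells/well in medium containing 20 nM camptothecin, exposed to pin-transferred compounds, and grown at 37 °C for at least 48 hr. Viability was read as ATP luminescence.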
# TDP1 inh: TDP1 (human) enzyme inhibition. Q9NUW8. recombinant TDP1, AlphaScreen DNA substrate cleavage. Potency, µM (top dose mostly 130 µM), inactives show at the top dose activity change, negative = inhibition, usual class: inhibitors. 350,000 tested, 0.28% active. AID 485290; further: on the % scale 0 is the no-effect control and ±100 the full control effect; nearly all actives have a fitted effect of over 40% in size
#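 Steps: enzyme plus compound, 15 min RT; add biotin/phosphotyrosine-FITC oligonucleotide (15 nM final), react 5 min; add donor/acceptor beads (10 ug/ml final), 10 min; read AlphaScreen. Tdp1 at 1 nM final.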
# ClpP mod: qHTS Assay for Activators of ClpP. purified B. subtilis ClpP, FRET peptide cleavage, 20 min. Potency, µM (top dose mostly 57.5 µM), without a hit: top-dose activity change, negative = active. 340,000 tested, 1.9% active. AID 651965, 2013; active means well fitted falling curve with a large enough effect; inconclusive means small, poorly fitted or top-dose-only effect; inactive means no such curve, though single readings can be large or run the other way; further: the source files actives as falling curves though it sought activators and does not explain the sign; nearly all actives have a fitted effect of over 65% in size
# Target sequence (P80244 whole entry, looked up): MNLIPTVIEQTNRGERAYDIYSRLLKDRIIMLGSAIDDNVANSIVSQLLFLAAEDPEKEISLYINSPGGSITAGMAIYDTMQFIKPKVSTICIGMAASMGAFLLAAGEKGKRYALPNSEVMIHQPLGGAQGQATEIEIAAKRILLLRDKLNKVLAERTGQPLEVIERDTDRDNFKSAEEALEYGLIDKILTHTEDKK
#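 Buffer: 100 mM Tris/HCl pH8, 100 mM KCl, 0.05% low protease BSA, 2.5% glycerol, 0.01% Tween-20. ClpP 10 microg/mL final; 20 min RT; delta FRET normalized to ADEP and DMSO controls.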
# DT40 TDP1 no CPT: qHTS for Inhibitors of human tyrosyl-DNA phosphodiesterase 1 (TDP1): qHTS in cells in absence of CPT; AID 686978, 2013; DT40 Tdp1-/- hTDP1 cells, no CPT, ATP luminescence, 48 h; 420,000 tested, 15% active; Potency, µM (titrated, usually from 46.2 µM), for the others: top-dose activity change, negative = growth inhibition, actives largely listed as inhibitors; further: on the % scale 0 is the no-effect control and ±100 the full control effect; nearly all actives have a fitted effect of over 55% in size
#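 Camptothecin absent (DMSO only). Human TDP1-complemented DT40 knockout cells, 400 cells/well, 37 °C for minimum 48 hr; ATP measured via CellTiter-Glo, 30 min dark incubation, luminescence.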
# The depositor's hits bear a star; ? = inconclusive; . = no result given; [ ] = dose if it differs, or a comment. Most compounds without a hit are left out; they make up all but 17% or so of the library. Unless noted, the call rests on the fitted dose curve; in most records, active means well fitted curve in the direction sought with a large enough effect; inconclusive means small, poorly fitted or top-dose-only effect, or another doubt; inactive means no such curve, though single readings can be large; an effect the other way counts as inactive or inconclusive. Potency means the concentration at half of the fitted maximal effect.
SMILES,DT40 TDP1 CPT,TDP1 inh,ClpP mod,DT40 TDP1 no CPT
CC(C)C[C@H](NC(=O)Nc1ccc(Oc2ccccc2)cc1)C(=O)O,-17.0%,0.0%,1.2%,-13.8%
COc1ccc(-c2cc(C(=O)Nc3ccc(C)c(N)c3)c3ccccc3n2)cc1,?,.,-2.6%,?
COc1ccc(OC)c(-c2cc(Cl)c3c(c2)CC(CNC(=O)c2coc4c2C(=O)CCC4)O3)c1 (stereo not drawn),15.3%[9.04 µM],.,.,-15.1%
Cc1cc(C)nc(N2CCC(C(=O)NCCc3ccccc3)CC2)n1,8.2µM*,-3.1%,-11.1%,9.2µM*
Cc1ccc2ncccc2c1N,-14.7%,2.7%,-8.2%,-18.5%
Cc1cc(C)nc(/N=C(\N)Nc2ccccc2-c2ccccc2)n1,16.4µM*,6.0%,.,11.6µM*
COc1ccc(C(=O)Oc2ccc3oc(=O)sc3c2)cc1,13µM*,4.0%,0.4%,?
Cc1cc(C(=O)CN2C(=O)NC(C)(c3cc(F)ccc3F)C2=O)c(C)n1C1CC1 (stereo not drawn),?,4.7%,.,16.4µM*
COc1ccc(CNC(=O)O[C@H]2CN(C(=O)OC(C)C)N(C(=O)OC(C)C)[C@@H]3CN(S(=O)(=O)c4ccc(C)cc4)C[C@]23O)cc1OC,?,.,0.6%,23.1µM*
Cc1ccc(NC(=O)CSc2nncn3c2cc2sccc23)cc1F,-0.7%,5.1%,-14.6%,?
CCOc1cc(S(=O)(=O)N2CCC(Cc3ccccc3)CC2)c(OCC)cc1-n1cnnn1,-20.2%,11.9%,14.1µM*,-28.3%
COc1ccc(OCc2cc(C(=O)O)c(C)o2)cc1,.,14.1µM*,.,.
O=C(NC1CCCCC1)c1sc(=S)n2c1[nH]c(=O)c1ccccc12,16.4µM*,1.9%,1.3%,23.1µM*
Cc1ccc(NC(=O)N2CCN3CCCCC3C2)cc1C (stereo not drawn),2.0%,0.0%,-1.3%,-1.6%
Cc1c(C(=O)OCc2ccccc2)[nH]c2c1C(=O)CC(c1ccc(Cl)cc1)C2 (stereo not drawn),18.4µM*,-4.3%[12.3 µM],2.4%,14.6µM*
Cc1ccc(N2CCN(C(=O)Nc3cn(CC(C)C)c(=O)c4ccccc34)CC2)c(C)c1,10.3µM*,4.2%,3.6%,10.3µM*
COc1ccc(NC(=O)c2c(N)c(C(=O)c3ccc(C)cc3)n3ccccc23)cc1OC,?,7.6%,4.2%,?
CC1(c2ccc3ccccc3c2)NC(=O)N(CC(=O)N2CCCC(C(F)(F)F)C2)C1=O (stereo not drawn),-28.0%,1.4%,-0.8%,-6.5%
O=C(CSc1cn(CCNC(=O)c2cccs2)c2ccccc12)NC1CCCC1,16.4µM*,3.3%,-3.3%,16.4µM*
O=C(NCCC(=O)N(CCc1ccccc1)Cc1ccccc1)c1ccc([N+](=O)[O-])cc1,?,3.9%,0.2%,23.1µM*
CC(C)C1=CC2=CC[C@@H]3[C@@](C)(C(=O)O)CCC[C@]3(C)C2CC1 (stereo partly drawn),3.5%,5.7%[56.1 µM],.,-10.5%
COc1ccc2c(-c3ccccc3)cc(SCC(=O)NC3CCS(=O)(=O)C3)nc2c1 (stereo not drawn),-23.6%,4.2%,.,-25.4%
COc1ccc(-c2cc(C(=O)Oc3ccc(Cl)cc3)c3ccccc3n2)cc1,?,-2.2%[12.3 µM],4.5%,?
Cc1ccc2cc(C#N)c(NCCNC(=S)NCCCN(C)C)nc2c1C,?,4.9%,?,25.9µM*
Cc1cccc(CNC(=O)c2ccc(N3Cc4ccccc4Oc4ncccc43)s2)c1,?,-2.6%,28.2µM*,-83.4%
SMILES,DT40 TDP1 CPT,TDP1 inh,ClpP mod,DT40 TDP1 no CPT
CCc1noc(C)c1C(=O)Nc1nc(-c2ccc(Cl)cc2Cl)cs1,18.4µM*,0.0%,1.6%,18.4µM*
O=C(NCCc1nnc2n1CCN(Cc1c(F)cccc1F)CC2)c1ccco1,-2.8%,.,.,-11.1%
CCOc1nc2cccc(C(=O)O)c2n1Cc1ccc(-c2ccccc2-c2nn[nH]n2)cc1,12.6%,.,.,3.4%
Cc1ccc(Cl)cc1N1CCN(S(=O)(=O)c2ccc3[nH]c4c(c3c2)CCCC4)CC1,?,9.9%,?,?
Cn1c(=O)c(C(=O)NC2CCCCCCC2)c(O)c2ccccc21,20.6µM*,0.0%,-2.4%,20.6µM*
COCc1cc(C)nc2c1C(=O)NC(c1ccc(F)cc1)N2Cc1ccccc1 (stereo not drawn),-7.0%,9.3%,5.1%,-16.2%
COC(=O)NC(/C(C(=O)OC)=C(\C)NCc1ccccc1)c1ccco1 (stereo not drawn),.,5.8%[21 µM],.,.
COC(=O)C1=C(C(=O)OC)[C@]2([C@@H]3CC=CCN[C@@H](Cc4ccccc4)C(=O)N3Cc3ccccc3)C=C[C@H]1O2,18.4µM*,.,0.0%,11.6µM*
CCOc1ccccc1C(=O)N(Cc1ccc(C)o1)C1CCS(=O)(=O)C1 (stereo not drawn),?,7.5%,-0.3%,?
COc1ccc(OC)c2[nH]c(=O)c(CCNS(=O)(=O)c3ccc(F)cc3)cc12,-1.3%,.,.,-16.7%
COc1ccc(CCNC(=O)c2cccc(S(=O)(=O)N3CCOCC3)c2)cc1OC,-5.2%,1.4%,0.9%,0.5%
O=C(CSc1cn(CCNC(=O)c2ccccc2F)c2ccccc12)Nc1ccc(F)cc1,23.1µM*,5.8%,-1.7%,23.1µM*
CCCCCCCCC,.,3.7%,.,.
Cc1c(Cl)cccc1NC(=O)Nc1cc(C(C)(C)C)on1,?,.,-0.5%,14.6µM*
c1ccc2nc(-c3cc4ccccc4s3)ccc2c1,-29.4%,.,?,-25.7%
O=C(N/N=C1/CC2CCC1C2)c1cc2ccccc2cc1O (stereo not drawn),23.1µM*,4.5%,2.0%,20.6µM*
Cc1ccc(CNC(=O)C2CCN(C(=O)c3ccc(-n4ccc5ccccc54)s3)CC2)cc1,-27.1%,7.9%,?,?
CCOc1cc(NC(=O)c2ccco2)c(OCC)cc1NC(=O)c1cc(OC)c(OC)c(OC)c1,?,-1.0%,29.7%,?
CCOc1ccc(NC(=O)Cn2c(=O)n(CCc3ccccc3)c(=O)c3c4c(sc32)CN(C(C)=O)CC4)cc1,?,5.9%,-0.4%,?
O=C(NCc1ccccn1)c1cccc(NS(=O)(=O)c2cccc(F)c2)c1,1.64µM*,4.3%,-0.6%,1.46µM*
COc1ccc(CNc2nc(-c3ccc(OC)cc3)cc(C(F)(F)F)n2)cc1,13µM*,-5.9%,3.9%,5.8µM*
COc1cc(C(=O)N2CCN(c3cccc(C)c3C)CC2)cc(OC)c1OC,0.82µM*,5.2%,2.7%,0.82µM*

# Screening results deposited in PubChem BioAssay by National Center for Advancing Translational Sciences (NCATS).
